UBC9 SUMO inh = inhibitors of in vitro SUMOylation cascade, primary screen, biochemical, HTRF, uHTS; AID 2006, 2009; HTRF SUMOylation assay, SAE1/SAE2 + UBC9; hit rate 0.36% among 290,000; inhibition, % at 35 µM; in the data active = inhibition above about 50%, passing the limit was not always enough
Redox H2O2 prof = compounds producing H2O2 with reducing agent – biochemical, NIH compound library profiling, artefact control for MLSCN library redox annotation, primary screen. DTT-dependent redox cycling H2O2, phenol red/HRP absorbance; 100% = 100 µM peroxide control, 0% = buffer. activation, % at 10 µM. hit rate 0.03% among 200,000. AID 878, 2007;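 active = activation of at least 50% relative to the plate's high and low controls in the primary single-dose screen; inactive = activation below 50%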;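 also: compound incubated with DTT at 0.8 mM final as the reducing agent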
FAS TE block = FAS thioesterase domain inhibitors, primary screen, biochemical, fluorescence intensity, uHTS. Fatty acid synthase (Homo sapiens), P49327. recombinant FAS-TE, OMFH fluorogenic substrate, fluorescence endpoint. inhibition, % at 15 µM. hit rate 0.67% among 360,000;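 active = compounds whose normalised, plate-corrected inhibition of enzyme fluorescence in the single-dose primary screen is 50% or more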
p97 ATPase inh = inhibitors of human p97 ATPase, primary screen, biochemical | Transitional endoplasmic reticulum ATPase (Homo sapiens), P55072 | recombinant p97 ATPase, Kinase-Glo ATP luminescence, 3 h | inhibition, % at 8 µM | hit rate 0.42% among 220,000 | AID 1481, 2009; in the data active = inhibition above about 15%
Target sequence (P55072 whole entry, looked up): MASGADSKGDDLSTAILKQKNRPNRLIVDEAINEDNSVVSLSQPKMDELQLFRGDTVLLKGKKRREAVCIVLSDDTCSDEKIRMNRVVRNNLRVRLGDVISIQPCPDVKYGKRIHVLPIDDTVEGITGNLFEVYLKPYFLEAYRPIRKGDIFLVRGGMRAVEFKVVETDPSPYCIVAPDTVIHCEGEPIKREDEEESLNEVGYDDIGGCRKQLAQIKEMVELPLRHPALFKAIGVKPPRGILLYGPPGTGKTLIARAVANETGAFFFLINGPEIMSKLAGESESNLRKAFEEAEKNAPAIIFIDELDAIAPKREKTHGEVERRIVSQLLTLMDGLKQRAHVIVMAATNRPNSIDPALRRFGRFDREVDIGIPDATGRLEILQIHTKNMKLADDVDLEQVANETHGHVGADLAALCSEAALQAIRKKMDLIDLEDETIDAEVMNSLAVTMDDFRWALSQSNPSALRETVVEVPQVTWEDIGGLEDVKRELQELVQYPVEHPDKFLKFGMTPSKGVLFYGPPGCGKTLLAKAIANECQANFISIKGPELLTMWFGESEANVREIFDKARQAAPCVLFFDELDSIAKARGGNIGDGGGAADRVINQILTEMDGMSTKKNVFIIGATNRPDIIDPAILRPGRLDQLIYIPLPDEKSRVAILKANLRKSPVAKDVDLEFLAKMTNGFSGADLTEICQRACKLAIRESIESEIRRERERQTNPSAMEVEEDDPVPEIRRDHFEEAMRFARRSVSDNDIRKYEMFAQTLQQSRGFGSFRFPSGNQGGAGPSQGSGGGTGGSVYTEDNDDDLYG
PKD1 inh = inhibitors of human PKD1 kinase, biochemical, fluorescence polarization | Serine/threonine-protein kinase D1 (Homo sapiens), Q15139 | PKD1 kinase fluorescence polarization assay | inhibition, % (test concentration not listed) | hit rate 0.056% among 200,000; in the data active = inhibition above about 50%
Furin inhibitor = human furin inhibitors, primary screen, biochemical, fluorescence intensity; AID 463115, 2010; purified furin, fluorogenic substrate cleavage; inhibition, % at 20 µM or 30 µM; hit rate 0.061% among 220,000; in the data active = inhibition above about 25%
FAS-TE inh conf = FAS thioesterase domain inhibitors, confirmation, biochemical, fluorescence intensity, single concentration | shares compounds with FAS TE block | inhibition, % at 15 µM | recombinant FAS-TE, OMFH fluorogenic substrate | hit rate 45% among 2,300;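 active = compounds inhibiting the enzyme by at least 50% at 15 µM in any one of the replicates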
Hits are given with their value; - = inactive; . = no result shown. In the library only some 1.2% were active in any assay of this set; here they are far more common.

SMILES	UBC9 SUMO inh	Redox H2O2 prof	FAS TE block	p97 ATPase inh	PKD1 inh	Furin inhibitor	FAS-TE inh conf
COc1ccc(C2CC(c3ccccc3)=NN2C(=O)COC(=O)c2ccc(Cl)nc2)cc1 (configuration not stated)	-	-	-	-	-	-	.
CCCCN1C(=O)C(CC(=O)NCc2ccco2)CC(C(=O)N2CCCCCC2)=C1C (configuration not stated)	.	.	-	.	.	.	.
O=C(Nc1cccc(OC(F)(F)F)c1)C1Cc2c(-c3ccc(Cl)cc3)ccnc2O1 (configuration not stated)	.	.	-	.	.	.	.
Cc1ccc(S(=O)(=O)N2C[C@H]3[C@H]4C(=O)N(Cc5ccccc5)C(=O)[C@H]4CC(=O)[C@H]3[C@@H]2c2ccccc2Cl)cc1	.	.	85.3	.	.	.	-
O=c1[nH]c(NNC(=S)NC2CCCCC2)nc2c1C1(CCCC1)Cc1ccccc1-2	-	.	-	-	.	-	.
COc1ccc(-c2c([C@H]3[C@H]4C=CC[C@@H](C)[C@@H]4C(=O)N3Cc3ccccc3)ccc3ccccc23)cc1OC	-	.	55	.	.	-	-
O=C(OCc1ccc(Br)cc1)c1cc([N+](=O)[O-])ccc1N1CCOCC1	.	.	73	.	.	.	-
Cc1noc(C)c1NC(=O)Nc1cccc2c1O[C@H](CN(C)C(=O)NC1CCCCC1)[C@@H](C)CN([C@H](C)CO)C2=O	.	.	77	.	.	.	84
Cc1cccc(C=Nc2ccc3c4c(cccc24)CC3)c1O	-	-	-	-	-	-	.
CC1CC(C)(C)CC2(C1)NC(=O)N(CC(=O)Nc1cc(C(F)(F)F)ccc1N1CCCCC1)C2=O (configuration not stated)	.	.	60	.	.	.	-
CCCC1NC(=O)c2cc3ccccc3cc2-n2c1nc1cc(Cl)ccc1c2=O (configuration not stated)	.	.	73	.	.	.	-
CCOC1=C2[C@@H](CN(S(=O)(=O)c3ccccc3C)[C@H]2c2ccc(Cl)cc2)[C@H]2C(=O)N(c3ccccc3)C(=O)[C@H]2C1	.	.	83	.	.	.	-
CC1=NC(C)(C)CC2CCC(O)C12 (configuration not stated)	.	.	-	.	.	.	.
CCOC(=O)[C@]12CCC=C1N(Cc1ccc(Cl)cc1Cl)C(=O)[C@H](CC(=O)N1CCN(C(=O)c3ccco3)CC1)C2	.	.	-	.	.	.	.
Oc1c(C=C2N=c3ccccc3=N2)sc(=S)n1-c1ccccc1	-	-	-	-	-	-	.
CCc1nc2c(OCc3ccc(Cl)cc3)cccn2c1N(C=O)Cc1ccc(OC)cc1	.	.	54.2	.	.	.	62.2
Cc1cc(C)nc(Nc2cccc(Cl)c2)n1	-	.	-	.	.	.	.
C[C@H](CO)N1C[C@H](C)[C@@H](CN(C)S(=O)(=O)c2ccccc2F)Oc2ncc(C#Cc3cccnc3)cc2C1=O	.	.	-	.	.	.	.
CCN1CCN(C(CCc2ccccc2)C(=O)NC2CCCCC2)CC1 (configuration not stated)	.	.	-	.	.	.	.
C/C(=N\NC(=S)NC1CCCCC1)c1ccc(OC(F)F)cc1OC(F)F	-	-	57	-	-	-	-
COc1ccc(C(=O)OCC(=O)NC(=O)NCc2ccccc2)cc1[N+](=O)[O-]	.	.	-	.	.	.	.
CC(=O)c1cccc(-c2ccnc3c2CC(C(=O)Nc2cccc(OC(F)(F)F)c2)O3)c1 (configuration not stated)	.	.	54	.	.	.	57
CCCCCCCOC(=O)C1=C(C)Nc2ncnn2C1c1cccs1 (configuration not stated)	-	-	-	-	-	-	.
O=C(CSc1ccc([N+](=O)[O-])cn1)Nc1ccc2c(c1)OCCO2	-	-	85	-	-	-	88
COC(=O)c1ccccc1NC(=O)C1COc2ccccc2O1 (configuration not stated)	-	-	-	-	-	-	.
SMILES	UBC9 SUMO inh	Redox H2O2 prof	FAS TE block	p97 ATPase inh	PKD1 inh	Furin inhibitor	FAS-TE inh conf
O=C(Nc1ccc2c(c1)OCCO2)C(c1cc2ccccc2o1)N1CCN(c2ccc(C(F)(F)F)cn2)CC1 (configuration not stated)	.	.	55	.	.	.	-
O=C(Nc1ccc(S(=O)(=O)N2CCOCC2)cc1)c1cc([N+](=O)[O-])ccc1Cl	-	.	65.2	.	.	.	-
N#C/C(=N\Nc1cccc([N+](=O)[O-])c1)C(=O)c1ccc(Br)cc1	-	-	-	-	-	-	.
Cc1ccc(S(=O)(=O)c2c(N)n(CCCN(C)C)c3nc4ccccc4nc23)cc1	-	.	-	-	.	-	.
O=C(Nc1cccc(Cl)c1)c1csc(COCCO)n1	.	.	-	.	.	.	.
CCOC(=O)CCN1C(=O)c2ccccc2Sc2ncccc21	-	.	-	.	.	.	.
CC1(C(=O)NCc2ccccc2)Cc2c(-c3ccc4c(c3)OCO4)ccnc2O1 (configuration not stated)	.	.	-	.	.	.	.
O=C(COc1cccc(Oc2ccccc2)c1)Nc1ccc(SC(F)F)cc1	-	-	81	-	-	-	55
O=C1N/C(=N/N=C/c2ccc(O)cc2)SC1Cc1ccccc1 (configuration not stated)	-	.	-	-	.	-	.
COc1ccc(-c2cc(-c3ccccc3)c(C#N)c(S(C)=O)n2)cc1 (configuration not stated)	-	-	-	-	-	-	.
CCNc1nn2ccccc2c1/C=C(\C#N)C(=O)OCC	-	.	-	-	.	-	.
CC(CNC(=O)[C@@H](Cc1ccccc1)NC(=O)CC[C@H]1O[C@@H](n2ccc(=O)[nH]c2=O)[C@H](O)[C@@H]1O)c1ccccc1 (some centres not stated)	.	.	-	.	.	.	.
Cc1ccc(Cl)cc1N1CCN(S(=O)(=O)c2ccc3c(c2)oc(=O)n3C)CC1	-	-	52	-	-	-	-
COc1ccc2cc(/C=N/NC(=O)c3ccc(CN(c4cccc(Cl)c4Cl)S(C)(=O)=O)cc3)c(Cl)nc2c1	-	-	69	-	-	-	-
O=C(NCCN1C(=O)S/C(=C\c2ccc(Cl)c([N+](=O)[O-])c2)C1=O)C1=COCCO1	.	.	52	.	.	.	-
O=C(NCCCc1ccccn1)C1CCC(=O)N(Cc2cccc(F)c2)C1 (configuration not stated)	-	.	-	.	.	.	.
CCn1c(CN2CCOCC2)nnc1SCC(=O)Nc1ccccc1Cl	-	.	-	.	.	.	.
COc1ccccc1CNC(=O)c1ccc2nc(N3CCOCC3)sc2c1	-	.	-	.	.	.	.
CC(=O)NC(c1cccc(F)c1)c1nc(-c2cccc(C(F)(F)F)c2)cs1 (configuration not stated)	.	.	-	.	.	.	.

Screening data as filed in PubChem BioAssay.
